Assay [1] concerns XIP peptide (Xip251-270) binding. Description: small-molecule binders of XIP peptide, primary screen, biochemical, small-molecule microarray, fluorescence 635/667 nm, 0.1 µg/mL protein (AID 1182). The note with it: fluorescent protein binding, 635 nm, higher = more signal, called active from +8 up or from −8 down.
The test system of another assay is XIP peptide (Xip251-270). Description: small-molecule binders of XIP peptide, primary screen, biochemical, small-molecule microarray, fluorescence 635/667 nm, 0.5 µg/mL protein (AID 1183). The note with it: small-molecule microarray binding, fluorescence 635 nm; higher = more signal.
The nature of assay [2]: Plasmodium falciparum growth inhibition, primary screen, strain 3D7, DAPI fluorescence, 100 nL (AID 1184).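 Also: parasites grown inside human red blood cells in medium with human serum.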 The following applies: P. falciparum 3D7 growth, 3 d, higher = more signal.
Assay [3] has as its target Homeobox protein Hox-A13 (Mus musculus) (UniProt Q62424). Nature of the assay: inhibitors of HoxA13-DNA binding, primary screen, biochemical, fluorescence polarization, labeled oligonucleotide (AID 1185). The following applies: 15 min, higher = more signal, called active from +8 up or from −8 down.
Assay [4] can be described thus: inhibitors of hydroxyurea-induced Chk1 phosphorylation, primary screen, imaging, HeLa, phospho-Chk1 antibody, percent positive cells (AID 1186). The following applies: hydroxyurea-induced phospho-Chk1 immunofluorescence imaging, higher = more signal.
A short description of assay [5]: inhibitors of hydroxyurea-induced Chk1 phosphorylation, primary screen, imaging, HeLa, phospho-Chk1 nuclear intensity (AID 1187). The note with it: hydroxyurea-induced phospho-Chk1 immunofluorescence imaging, higher = more signal.

The source made the active and inactive calls. Unless noted, no rule for the calls is given here.

Homeobox protein Hox-A13 (Mus musculus), sequence (Q62424 whole entry, looked up): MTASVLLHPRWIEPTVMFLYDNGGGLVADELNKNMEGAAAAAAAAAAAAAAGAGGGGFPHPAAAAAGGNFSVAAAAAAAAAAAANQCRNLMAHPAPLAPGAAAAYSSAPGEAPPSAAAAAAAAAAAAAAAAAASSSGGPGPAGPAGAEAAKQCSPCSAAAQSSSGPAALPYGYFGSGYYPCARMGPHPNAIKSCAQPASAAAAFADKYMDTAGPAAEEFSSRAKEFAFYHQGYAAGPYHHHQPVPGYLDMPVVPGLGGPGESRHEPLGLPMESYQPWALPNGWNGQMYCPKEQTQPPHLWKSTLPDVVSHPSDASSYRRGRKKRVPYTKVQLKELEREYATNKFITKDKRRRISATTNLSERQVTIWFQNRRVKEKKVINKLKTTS

In the case of `O=c1cccc(-c2ccc(F)cc2)o1`, the composite z-score was -0.133 (inactive) in assay [1] and 0.472 in the assay with XIP peptide (Xip251-270). Also, the z-score in assay [2] was 1.07; in assay [3] it was -0.287 (inactive); in assay [4] it was 0.454 (inactive); in assay [5], 0.606 (inactive).
As for `[N-]=[N+]=Nc1ccccc1C[C@]1(C(=O)O)N=C(c2ccc(OCCCO)cc2)O[C@H]1c1ccccc1N=[N+]=[N-]`, the results for the composite z-score (in assay [1]; with XIP peptide (Xip251-270)) were 0.466 (inactive) and 0.532, respectively. For the same compound, the z-score in assay [2] was -1.5; in assay [3], -4.13 (inactive); in assay [4], -0.281 (inactive); in assay [5] it was 0.0939 (inactive).
`COC(=O)C(CC#Cc1ccc2c(c1)[C@]1(C(=O)N2)[C@H](c2ccc(OCCO)cc2)N2[C@H](c3ccccc3)[C@H](c3ccccc3)OC(=O)[C@H]2[C@@H]1C(=O)N1CCN(c2ncccn2)CC1)C(=O)OC`: the composite z-score is 0.398 (inactive) in assay [1] and 0.775 in the assay on XIP peptide (Xip251-270). The z-score in assay [2] is -2.2; in assay [3], 0.338 (inactive); in assay [4] it was -0.0604 (inactive); in assay [5], -0.282 (inactive).
Take `C=CCN1C(=O)[C@]2(O[C@H](CCO)[C@@H]([Si](C)(C)c3ccc(OC)cc3)[C@@H]2C)c2cc(NC(=O)c3ccc(OC)cc3)ccc21`: the composite z-score in assay [1] is -0.129 (inactive); in the assay on XIP peptide (Xip251-270), 0.456. Besides, the z-score in assay [2] is -2.64; in assay [3] it was -5.32 (inactive); in assay [4], -0.97 (inactive); in assay [5], -0.881 (inactive).
In the case of `CN(C)C(=O)[C@@]1(CCC(=O)OC(C)(C)C)N=C(c2ccc(OCCCO)cc2)O[C@H]1c1ccccc1CN=[N+]=[N-]`, the composite z-score was 1.14 (inactive) in assay [1] and 0.316 in the assay with XIP peptide (Xip251-270). In addition, the z-score in assay [2] is -2.32; in assay [3] it was -5.91 (inactive); in assay [4] it was 0.234 (inactive); in assay [5] it was 0.422 (inactive).
On to `CN1C(=O)C2C=CC(C(O)c3ccc(F)cc3)N(NC(=O)OC(C)(C)C)C2C1=O` (configuration not stated), for which the composite z-score in assay [1] was -0.0758 (inactive); with XIP peptide (Xip251-270), 0.258. Further, the z-score was -0.383 in assay [2], -2.11 (inactive) in assay [3], 0.058 (inactive) in assay [4] and -0.173 (inactive) in assay [5].
`CN1C(=O)[C@@H]2[C@@H](CC(COc3ccccc3)=C([C@H](O)CCc3ccccc3)[C@@H]2CO)C1=O`: the values for the composite z-score (in assay [1]; in the assay with XIP peptide (Xip251-270)) were -0.221 (inactive) and 0.365, respectively. Besides, the z-score in assay [2] was -0.0804; in assay [3] it was -6.39 (inactive); in assay [4], -1.25 (inactive); in assay [5], -1.34 (inactive).
Take `CC1CC/C=C\[C@H]2OC34C=CCN(CCN5CCOCC5)C(=O)[C@H]3N(C(C)CO)C(=O)[C@@H]4C2C(=O)O1` (some centres not stated): the composite z-score in assay [1] is -0.153 (inactive); in the assay with XIP peptide (Xip251-270), 0.371. Further, the z-score in assay [2] was -0.359; in assay [3] it was -5.12 (inactive); in assay [4], 0.16 (inactive); in assay [5], 0.219 (inactive).
Turning to `Cc1ccc(S[C@]2(C(=O)NCC(C)C)CC(=O)N(C3Cc4ccccc4C3)[C@@H]2c2ccc(CO)cc2I)cc1`, the values for the composite z-score (in assay [1]; in the assay on XIP peptide (Xip251-270)) were -0.238 (inactive) and -0.658, respectively. In addition, the z-score in assay [2] was -0.233; in assay [3], -2.9 (inactive); in assay [4], 0.495 (inactive); in assay [5] it was 0.307 (inactive).
`COCC(=C=CC[C@@H](O)c1cccc(OCCO)c1)CCO`: the figures for the composite z-score (in assay [1]; in the assay with XIP peptide (Xip251-270)) were 1.14 (inactive) and -0.347, respectively. Further, the z-score in assay [2] was -0.315; in assay [3], -1.85 (inactive); in assay [4] it was -1.38 (inactive); in assay [5] it was -0.0691 (inactive).
With `COc1ccc(C(=O)Nc2cccc(CN3C(=O)[C@@]4(O[C@@H](CC(=O)N(CCO)Cc5ccccc5)[C@H]([Si](C)(C)c5ccc(OC)cc5)[C@H]4C)c4ccccc43)c2)cc1`, the composite z-score is 1.31 (inactive) in assay [1] and 0.442 with XIP peptide (Xip251-270). Also, the z-score in assay [2] is -2.54; in assay [3], -0.674 (inactive); in assay [4], -1.43 (inactive); in assay [5], -0.643 (inactive).
`CC(CO)N1C(=O)[C@@H]2[C@H]3C(=O)OCC=C[C@H]3OC23C=CCN(c2ccc(Cl)cc2)C(=O)[C@@H]13` (some centres not stated): the composite z-score in assay [1] was -0.4 (inactive); in the assay on XIP peptide (Xip251-270), -0.862. Moreover, the z-score is 0.599 in assay [2], -3 (inactive) in assay [3], -0.985 (inactive) in assay [4] and -0.995 (inactive) in assay [5].
Turning to `[N-]=[N+]=NCc1ccccc1[C@H]1OC(c2ccc(OCCCO)cc2)=N[C@@]1(CCS(=O)(=O)c1ccccc1)C(=O)NCc1ccccc1`, the values for the composite z-score (in assay [1]; with XIP peptide (Xip251-270)) were -0.165 (inactive) and 0.68, respectively. In addition, the z-score in assay [2] is -2.28; in assay [3], -0.495 (inactive); in assay [4] it was -0.189 (inactive); in assay [5] it was 0.283 (inactive).
As to `CCc1cccc(NC(=O)O[C@H]2[C@H](OC(=O)Nc3ccccc3)[C@H](OC(=O)Nc3ccccc3)[C@@H](OC)O[C@@H]2CO)c1`, the composite z-score in assay [1] was 1.54 (inactive); in the assay with XIP peptide (Xip251-270), 0.829. Moreover, the z-score in assay [2] was -1.49; in assay [3], -5.74 (inactive); in assay [4], 0.156 (inactive); in assay [5], 0.628 (inactive).
Regarding `COC(=O)[C@@]1(Cc2ccc(OC)cc2)[C@H]2c3cc(C(=O)N4CCCC4)n(Cc4ccc(S(C)(=O)=O)cc4)c3C[C@H]2CN1C(=O)c1ccccc1`, the composite z-score in assay [1] is 0.807 (inactive); in the assay on XIP peptide (Xip251-270) it was 0.511. Besides, the z-score in assay [2] was -1.42; in assay [3] it was -3.91 (inactive); in assay [4], 0.364 (inactive); in assay [5] it was 0.202 (inactive).
For the compound `COC(=O)[C@@]1(Cc2ccc(OC)cc2)[C@H]2c3cc(C(=O)N4CCCC4)n(Cc4cc(C)n(C)n4)c3C[C@H]2CN1C(=O)c1ccccc1`, the values for the composite z-score (in assay [1]; in the assay on XIP peptide (Xip251-270)) were 1.26 (inactive) and 0.528, respectively. In addition, the z-score in assay [2] is -1.44; in assay [3] it was -4.85 (inactive); in assay [4], -0.6 (inactive); in assay [5] it was -0.279 (inactive).
Turning to `COCCOC(=O)N1C(=O)[C@@]2(c3cc(C#CCCO)ccc31)[C@H](C(N)=O)[C@H]1C(=O)O[C@H](c3ccccc3)[C@H](c3ccccc3)N1[C@@H]2c1ccc(OCCO)cc1`, the composite z-score was 1.56 (inactive) in assay [1] and 0.769 with XIP peptide (Xip251-270). Further, the z-score in assay [2] is -0.624; in assay [3], -1.24 (inactive); in assay [4] it was 0.0923 (inactive); in assay [5] it was -0.0574 (inactive).

For the origin of these results see PubChem BioAssay.
